Screening data (PubChem)
An excerpt weighted towards active compounds, which were near 15% of everything screened.
DT40 TDP1 no CPT: qHTS for Inhibitors of human tyrosyl-DNA phosphodiesterase 1 (TDP1): qHTS in cells in absence of CPT; 15% of 420,000 active; Potency, µM (top dose mostly 46.2 µM), for the others: top-dose activity change, negative = growth inhibition, hits mostly inhibitors; AID 686978, 2013; DT40 Tdp1-/- hTDP1 cells, no CPT, ATP luminescence, 48 h; further: nearly all actives have a fitted effect of over 55% in size
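A cellular qHTS used chicken DT40 cells lacking endogenous Tdp1 but carrying stably transfected human TDP1. Compounds were applied without camptothecin, and cell growth kinetics were judged by ATP-dependent luminescence after ≥48 hr.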
TDP1 cell CPT: growth inhibition of DT40 Tdp1-/-;hTDP1 cells with camptothecin (screen for TDP1 inhibitors); 12% of 420,000 active; chicken DT40 Tdp1-/-;hTDP1 cells + 20 nM CPT, ATP luminescence, 48 h; Potency, µM (titrated, usually from 46.2 µM), for the others: at the highest dose activity change, negative = growth inhibition, most hits filed as inhibitors; further: nearly all actives have a fitted effect of over 55% in size
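Chicken DT40 Tdp1-/- cells complemented with human TDP1, 400 cells/well, exposed to compounds plus 20 nM camptothecin for at least 48 h at 37 C; viability read as ATP content by CellTiter-Glo luminescence.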
12-LOX inh: blocks human arachidonate 12S-lipoxygenase; P18054; purified 12hLO, xylenol orange hydroperoxide absorbance; Potency, µM (doses to about 108 µM), for the others: at the highest dose activity change, negative = inhibition, actives largely listed as inhibitors; 1.1% of 580,000 active
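Purified human 12hLO at 150 nM in 25 mM Hepes, 0.01% Triton X-100, pH 7.0, preincubated 15 min at room temperature with compound. Reaction started with 40 uM arachidonic acid, 30 min at room temperature. Hydroperoxide measured by Fe-xylenol orange, 573/405 nm absorbance ratio.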
VP16 counter: inhibits Gal4-VP16 luciferase reporter, ROR gamma counter-screen; Drosophila S2 Gal4-VP16 UAS-luciferase, luminescence, 20 h; Potency, µM (highest dose often 53.6 µM), without a hit: top-dose activity, negative = inhibition, most hits filed as inhibitors; 3.5% of 310,000 active; AID 2546;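 further: Gal4-VP16 expression switched on by copper sulfate through the metallothionein promoter; nearly all actives have a fitted effect of over 50% in size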
RORgamma inh: ROR gamma (mouse) transcription inhibition. P51450. Drosophila S2 Gal4-RORgamma UAS-luciferase reporter, 20 h. Potency, µM (doses to about 53.6 µM), for inactives: top-dose activity change, negative = inhibition, actives largely listed as inhibitors. 5.4% of 310,000 active; further: nearly all actives have a fitted effect of over 60% in size
Target sequence (P51450 whole entry, looked up, the tested form may be a part): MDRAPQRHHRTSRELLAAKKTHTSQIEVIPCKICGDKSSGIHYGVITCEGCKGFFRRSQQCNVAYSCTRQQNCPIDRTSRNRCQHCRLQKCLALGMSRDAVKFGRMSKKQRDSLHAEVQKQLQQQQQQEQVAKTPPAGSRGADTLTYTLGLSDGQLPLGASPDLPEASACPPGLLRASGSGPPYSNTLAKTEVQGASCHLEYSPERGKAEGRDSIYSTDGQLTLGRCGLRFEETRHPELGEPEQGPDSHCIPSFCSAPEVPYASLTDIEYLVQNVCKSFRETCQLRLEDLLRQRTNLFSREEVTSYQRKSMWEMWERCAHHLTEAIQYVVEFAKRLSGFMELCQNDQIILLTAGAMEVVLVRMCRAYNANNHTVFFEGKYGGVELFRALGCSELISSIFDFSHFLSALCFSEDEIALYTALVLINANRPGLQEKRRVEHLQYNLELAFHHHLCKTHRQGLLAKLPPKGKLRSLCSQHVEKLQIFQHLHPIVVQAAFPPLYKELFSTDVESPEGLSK
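Stable Schneider cell line, Gal4 DNA-binding domain fused to ROR gamma, UAS-luciferase. Cmpd 1 hr RT → CuSO4 700 uM final → 20 hr RT → luciferase reagent 10 min → luminescence.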
ELG1 DNA repair: blocks ELG1-dependent DNA repair in HEK293T cells | HEK293T ELG1-luciferase reporter, luminescence, 16 h; DNA damage induced by 5-fluorouridine | Potency, µM (top dose mostly 46.1 µM), for inactives: top-dose activity change, negative = inhibition, actives largely listed as inhibitors | 2.3% of 330,000 active | AID 504467; further: nearly all actives have a fitted effect of over 55% in size
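Quantitative HTS, concentration-response format. 2,000 cells/well co-treated with 5-fluorouridine and compound, 16 hr in 5% CO2 at 37 °C; ONE-Glo luminescence read after 30 min.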
Active calls of the source: *; u = inconclusive; x = no result given; [ ] = another dose, or the depositor's remark. The call rests on the fitted dose curve; in most records, active means well fitted curve in the direction sought with a large enough effect; inconclusive means small, poorly fitted or top-dose-only effect, or another doubt; inactive means no such curve, though single readings can be large; an effect the other way counts as inactive or inconclusive. On the % scale 0 is the no-effect control and ±100 the full control effect; potency means the concentration at half of the fitted maximal effect.

SMILES	DT40 TDP1 no CPT	TDP1 cell CPT	12-LOX inh	VP16 counter	RORgamma inh	ELG1 DNA repair
OC1CC(c2cc(NCCCn3ccc4ccccc43)ncn2)C1 (centres undefined)	x	x	17.6%	x	x	x
CC(C)CNc1nc(Oc2ccc(=O)n(C)n2)nc(N2CCOCC2)n1	-7.6%	-19.9%	0.0%	8.7%	-19.3%	u
CCOC(=O)C1CCCN(C(=O)CSc2ccc(Br)cc2)C1 (centres undefined)	18.4µM*	13µM*	x	-17.3%	6.2%	17.5%
O=[N+]([O-])c1ccc(O)c(/C=N\N=C2c3ccccc3-c3ccccc32)c1	11.6µM*	23.1µM*	10.2%	u	-23.0%[10 µM]	u
Cc1ccn2c(NC3CCCCC3)c(C)nc2c1	-14.4%	u	-25.3%	u	12.6µM*	-8.5%
CN(CC(=O)Nc1ccc(Cl)c(C(F)(F)F)c1)C(=O)CNC(=O)C1CCCCC1	16.4µM*	u	u	x	x	5.7%
COc1ccc(C2Cn3nnc(-c4nc(-c5cccc(C(F)(F)F)c5)no4)c3CO2)cc1 (centres undefined)	x	x	16.1%	x	x	x
O=C(NC1CCCCCC1)c1ccc(Cn2ccn3nc4c(c3c2=O)CCCC4)cc1	x	x	14.6%	x	x	x
Cc1cccc(CC(=O)N2CCC(Cc3nc(C(C)C)no3)CC2)c1	x	x	17.9%	x	x	x
O=C1NC(Cc2ccccc2)C(=O)N1Cc1ccccc1 (centres undefined)	-17.7%	4.5%	-17.4%	x	x	x
COc1ccc(C(=O)N(Cc2ccco2)Cc2ccc(C)o2)cc1	20.6µM*	20.6µM*	u	x	x	x
Clc1ccc(C2=NNC(=NCc3ccccc3)SC2)cc1	u	u	u	u	5.01µM*	u
COc1cccc(-c2nc(NCCc3c[nH]c4ccc(OC)cc34)c3ccccc3n2)c1	u	u	-19.3%	-10.7%	9.7%	x
Cc1ccc(-c2onc(C)c2C)cc1S(=O)(=O)N1CCC(C)CC1	u	20.6µM*	-15.4%	x	x	x
COc1cccc([S+](=O)([O-])N2CCCC3(C2)C(=NC2CCCCC2)NC(=O)N3c2cc(F)cc(F)c2)c1 (centres undefined)	x	x	2.4%[6.33 µM]	x	x	x
CCc1cccc(NC(=O)Cn2c(-c3ccc(F)cc3)cc(C(C)=O)c2C)c1	16.4µM*	13µM*	-27.5%	x	x	x
O=C(c1ccc(Cl)cc1)N1CCN(c2cccc3[nH]ccc23)CC1	-23.6%	-6.5%	-5.9%	-9.5%	2.2%	-4.5%
O=[N+]([O-])c1ccccc1/C=N\Nc1nccs1	29.3%	15.2%	6.9%	-13.8%	-31.9%	16.3%
Cc1ccc(C(=O)Nc2ccc(-c3csc(C)n3)cc2)cc1	-28.6%	7.1%	-11.7%	-21.9%	-30.2%	u
O=C(Cn1c(NCc2ccccc2)nc2ccccc21)Nc1ccccc1	x	x	-3.0%	x	x	x
O=C(Nc1ccc([N+](=O)[O-])cc1)NN1CCCCCC1	14.6µM*	23.1µM*	-2.5%	x	x	x
O=S1(=O)NCC2(CCN(Cc3c[nH]c4ccccc34)C2)Oc2ncccc21 (centres undefined)	x	x	10.3%[6.33 µM]	x	x	x
CC(/C=N/c1ccccn1)=N\c1ccccn1	x	x	2.2%	x	x	x
Cc1cccc(Nc2nc3ccccc3s2)c1C	u	u	15.0%	u	u	u
COc1cc(CC(=O)NC2CCc3ccccc32)ccc1C (centres undefined)	x	x	-5.8%	x	x	x
SMILES	DT40 TDP1 no CPT	TDP1 cell CPT	12-LOX inh	VP16 counter	RORgamma inh	ELG1 DNA repair
CC(C)Nc1nc(Nc2ccccc2Cl)c2sccc2n1	23.1µM*	23.1µM*	-21.6%	x	x	x
N#Cc1cccc(CN2CCc3nc(N4CCOCC4)[nH]c(=O)c3CC2)c1	x	x	-2.3%	x	x	x
COc1ccc(Cn2ccc3nc(C)c(C(=O)NCc4ccc(C)cc4)cc3c2=O)cc1	u	25.9µM*	11.6%	x	x	x
Cc1cccc(/C=N/n2c(-c3ccccn3)n[nH]c2=S)c1	x	x	x	17.8µM*	u	u
N#Cc1nc(-c2ccc(S(=O)(=O)N3CCCC3)cc2)oc1NCCc1ccccc1	x	x	-30.6%	x	x	x
CN(C)C(=O)c1ccc(-c2ccc(N3CCCCCC3)nc2)cc1	x	x	40.1%	x	x	x
CC(C(=O)Nc1ccc(S(=O)(=O)N2CCCC2)cc1)N1CCN(c2ccccc2O)CC1 (centres undefined)	23.1µM*	u	15.8%	x	x	u
Cc1occc1C(=O)Nc1cccc(-c2nc(CNC(=O)c3ccc(N4CCCCC4)cc3)c(C)o2)c1	18.4µM*	u	24.7%	x	x	x
COc1ccccc1N1CCN(CCCCN2C(=O)C3CCCCN3C2=O)CC1 (centres undefined)	u	25.9µM*	x	-6.9%	0.6%	-25.5%
Cc1noc2ncnc(N3CCCCC3)c12	u	-24.5%	0.3%	6.1%	11.0%	-17.2%
O=C1Nc2cc(Cl)ccc2C(=O)N2CCN(C(=O)c3ccccc3)C[C@H]12	x	x	10.0%[176 µM]	x	x	x
Cc1sc2ncn3ncnc3c2c1C	-19.8%	-27.5%	-18.5%	-2.8%	0.0%	9.2µM*
CC(C)Cn1c(N)c(C(=O)COC(=O)c2c(F)cccc2F)c(=O)n(C)c1=O	-13.3%	-25.6%	-9.2%	-4.2%	u	u
CC(C)CC(C(=O)NCc1ccc(F)cc1)N1Cc2ccccc2C1=O (centres undefined)	u	u	0.5%	x	x	x
Cc1oc(C(O)c2cncnc2)nc1C(=O)Nc1ccc(N2CCOCC2)cc1 (centres undefined)	x	x	8.5%[176 µM]	x	x	x
CC(C)OC(=O)c1cccc(C(=O)OCc2ccco2)n1	20.6µM*	u	u	u	-22.8%	u
CC(C)CC(=O)NNC(=S)Nc1ccc(S(N)(=O)=O)cc1	-5.3%	8.0%	u	-3.0%[10 µM]	17.8µM*	9.9%
Cc1ccc(C)c(NC(=O)/C(C#N)=C/c2ccc[nH]2)c1	-21.8%	18.4µM*	-11.1%	-9.0%	16.0%	1.9%
COc1ccc(NC(=O)[C@@H]2Cc3ccccc3CN2C(=O)OC(C)(C)C)cc1	x	x	3.7%	x	x	x
CCCc1cnc(NCCNCC(O)COc2ccc(Cl)c(Cl)c2)nc1 (centres undefined)	16.4µM*	16.4µM*	u	2.0%	-0.3%	12.8%
